This is an account of results in PubChem BioAssay (NCATS).

Structures are written as SMILES. Unmarked numbers belong to inactive results. Records with an inconclusive call do not appear. Active and inactive are the calls of the source. Unless noted, calls follow the shape of the dose curve; as a rule, active = well fitted curve in the direction sought with a large enough effect; inconclusive = small, poorly fitted or top-dose-only effect, or another doubt; inactive = no such curve, though single readings can be large; an effect the other way counts as inactive or inconclusive.

One assay concerns WaGa. In words: qHTS assay to identify novel small-molecules to repurpose for Merkel cell carcinoma treatment (AID 1296009). Also: nearly all actives have a fitted effect of over 60% in size. Also: potency is read from the fitted curve at half-maximal effect. The settings on record: MCC and control cell lines, CellTiter-Glo viability, 72 h; series mostly up to 46 µM. In short, it runs like this:
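Cells were treated for 72 hr at 37 degree celsius with compounds in 8- or 11-point dose response. Viability was read by CellTiter-Glo luminescence, normalized to no-cell (cytotoxicity) and DMSO controls.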
(Quantitative high-throughput screening tests each substance at several concentrations.)

A short description of assay [1]: Drug repurposing screens with cells derived from glioblastoma tumor samples (AID 1345199). Also: nearly all actives have a fitted effect of over 40% in size. Also: potency is read from the fitted curve at half-maximal effect. As to activity, negative = cell killing: % is scaled to controls: 0 for no effect and ±100 for the full control effect. To be noted: GBM patient neurospheres viability, ATP luminescence, 48 h. The method, boiled down:
(§1)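 Four patient lines of CD133+ GBM neurospheres were screened at several concentrations; hits were retested in those lines plus three slower-growing GBM lines, using 48-hour treatment and ATP-based viability.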

A further assay has as its system astro. The description is as above. The settings on record: viability, ATP luminescence, 48 h; series mostly up to 45.9 µM. The method, boiled down: as §1
For the next assay, the system named is CAOV3. The assay is described as follows: Primary qHTS to identify gynecologic anti-cancer compounds using libraries of approved drugs and bioactive compounds (AID 1345084). Also: nearly all actives have a fitted effect of over 55% in size. Also: potency is read from the fitted curve at half-maximal effect. To be noted: Gynecologic cancer cell panel viability, ATPlite luminescence, 48 h; series mostly up to 57.5 µM. In short, it runs like this:
(§2)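 Five-point cytotoxicity, 48 h drug exposure at 37 C, 5% CO2, on cells seeded 16 h beforehand. ATP content read by ATPlite luminescence.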

Another assay concerns Es-2. The description is as above. The settings on record: Gynecologic cancer cell panel viability, ATPlite luminescence, 48 h; series mostly up to 57.5 µM. In short, it runs like this:
as §2
(In general: Cellular ATP, detected with luciferase, serves as a proxy for viable cell number.)

A further assay concerns HeLa. The description is as above. The settings on record: Gynecologic cancer cell panel viability, ATPlite luminescence, 48 h; series mostly up to 57.5 µM. In short, it runs like this:
as §2

In the next assay the test system is JEG-3. Described as above. The settings on record: Gynecologic cancer cell panel viability, ATPlite luminescence, 48 h; series mostly up to 57.5 µM. In short, it runs like this: as §2
Another assay concerns PA-1. The assay is described as above. To be noted: Gynecologic cancer cell panel viability, ATPlite luminescence, 48 h; series mostly up to 57.5 µM. In short, it runs like this:
as §2

The next assay relates to Tov-21-G. Described as above. The settings on record: Gynecologic cancer cell panel viability, ATPlite luminescence, 48 h; series mostly up to 57.5 µM. The method, boiled down: as §2
The test system of a further assay is Tov112D. The description is as above. To be noted: Gynecologic cancer cell panel viability, ATPlite luminescence, 48 h; series mostly up to 57.5 µM. The method, boiled down:
as §2

Assay [2] can be described thus: qHTS assay to identify inhibitors of the type 1 interferon - major histocompatibility complex class I in skeletal muscle: Counter screen cell viability and HiBit confirmation (AID 1347412). Also: potency is read from the fitted curve at half-maximal effect. As to activity change, negative = inhibition: % is scaled to controls: 0 for no effect and ±100 for the full control effect. As to all read-outs here: nearly all actives have a fitted effect of over 60% in size. The settings on record: iHSKM muscle cells + IFN-b, HiBiT or CellTiter-Glo, 24 h; for activity change, negative = inhibition: at 45.9 µM (top of the series). In short, it runs like this: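 Duplicate plates, pinned identically: one read for HiBiT-tagged endogenous HLA-B luminescence, the other for ATP-content viability via CellTiter Glo. Cells were genome-engineered human myoblasts given 4 ng/ml IFN-b; compounds 12-pt, 1:3 from 46 uM final; 24 hr exposure.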

The subject of the next assay is C33A. In words: Primary qHTS to identify gynecologic anti-cancer compounds using libraries of approved drugs and bioactive compounds (AID 1345084). Also: nearly all actives have a fitted effect of over 55% in size. Also: potency is read from the fitted curve at half-maximal effect. To be noted: Gynecologic cancer cell panel viability, ATPlite luminescence, 48 h; series mostly up to 57.5 µM. The method, boiled down:
as §2

The test system of the next assay is CASKI. Described as above. The settings on record: Gynecologic cancer cell panel viability, ATPlite luminescence, 48 h; series mostly up to 57.5 µM. In short, it runs like this: as §2
A further assay deals with OV90. The assay is described as above. To be noted: Gynecologic cancer cell panel viability, ATPlite luminescence, 48 h; series mostly up to 57.5 µM. The method, boiled down: as §2
The next assay relates to Hek293T. The description is as above. The settings on record: Gynecologic cancer cell panel viability, ATPlite luminescence, 48 h, control line for the selectivity index; series mostly up to 57.5 µM. In short, it runs like this: as §2
Assay [3] has as its target Nuclear receptor subfamily 1 group I member 2 (Rattus norvegicus) (UniProt Q9R1A7). The assay is described as follows: qHTS assay for small molecule activators of the rat pregnane X receptor (rPXR) signaling pathway (AID 651751; call rule not given here; also: 0% is about no effect). The settings on record: rPXR reporter cells, luciferase (One-Glo), 24 h.
Assay [4] can be described thus: qHTS assay for small molecule activators of the human pregnane X receptor (PXR) signaling pathway (AID 720659; call rule not given here; also: 0% is about no effect). The settings on record: DPX-2 HepG2 CYP3A4-luciferase, 24 h; series mostly up to 92.3 µM.
[5] abbreviates: at 45.9 µM (top of the series), tumour line B.
Setting [6] is: at 45.9 µM (top of the series), tumour line D.
The mark [7] stands for this setting: at 46 µM (top of the series), tumour line A.
The mark [8] stands for this setting: at 46.1 µM (top of the series), tumour line C.

Nuclear receptor subfamily 1 group I member 2 (Rattus norvegicus), sequence (Q9R1A7 whole entry, looked up): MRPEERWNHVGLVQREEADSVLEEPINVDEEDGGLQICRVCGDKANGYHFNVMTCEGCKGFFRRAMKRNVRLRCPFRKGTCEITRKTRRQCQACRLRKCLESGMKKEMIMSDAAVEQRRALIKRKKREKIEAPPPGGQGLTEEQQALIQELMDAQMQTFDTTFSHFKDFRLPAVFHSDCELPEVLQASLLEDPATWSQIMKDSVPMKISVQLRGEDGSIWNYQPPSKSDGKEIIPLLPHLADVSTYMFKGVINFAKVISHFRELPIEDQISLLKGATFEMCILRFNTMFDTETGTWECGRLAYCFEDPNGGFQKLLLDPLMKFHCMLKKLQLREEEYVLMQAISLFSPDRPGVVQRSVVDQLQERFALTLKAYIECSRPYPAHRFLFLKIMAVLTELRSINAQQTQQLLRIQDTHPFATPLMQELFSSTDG

`CC(C)(S)[C@@H](N)C(=O)O`: the Potency entry in the assay with WaGa and with astro was “inactive” in each case. Besides, the activity, negative = cell killing in assay [1] (setting [5]) was -10.5%; in [1] (setting [6]), -6.11%; in [1] (setting [7]) it was -3.65%; in assay [1] (setting [8]), -16.2%.
For the molecule `CCCOc1ccc2nc(NC(=O)OC)[nH]c2c1`, the Potency entry in the assay with CAOV3 is “inactive”. Besides, the Potency in the assay with Es-2 is 631 nM (active); in the assay on HeLa, 282 nM (active); in the assay on JEG-3, 1000 nM (active); with PA-1, 282 nM (active); in the assay on Tov-21-G, 316 nM (active); in the assay with Tov112D it was 316 nM (active). In assay [2] (Viability), the activity change, negative = inhibition was -24.3%.
For `CCCS(=O)c1ccc2nc(NC(=O)OC)[nH]c2c1` (centres undefined), the Potency entry in the assay with C33A, with CASKI, in the assay on Es-2, with JEG-3 and in the assay on OV90 was “inactive” each time. For the same molecule, the values for the Potency in the assay on PA-1 and in the assay on Tov112D were 14100 nM (active) and 8910 nM (active), respectively.
In the case of `CCCCN(CCCC)CCC(O)c1cc2c(Cl)cc(Cl)cc2c2cc(C(F)(F)F)ccc12` (centres undefined), the Potency entry in the assay on C33A, with CASKI, in the assay with Es-2, with HeLa, in the assay with Hek293T and with JEG-3 was “inactive” in each case. The Potency entry with PA-1, in the assay with Tov-21-G, in the assay with Tov112D and with astro was “inactive” each time. Besides, in [1] (at 20 µM (top of the series), tumour line C), the activity, negative = cell killing is -14%. In addition, the results for the Potency in [1] (tumour line A), in assay [1] (tumour line B) and in assay [1] (tumour line D) were 11200 nM (active), 10000 nM (active) and 11200 nM (active), respectively.
For `CC(=O)N1CCN(c2ccc(OC[C@H]3CO[C@](Cn4ccnc4)(c4ccc(Cl)cc4Cl)O3)cc2)CC1`, the Potency entry in the assay with astro was “inactive”. In addition, the max response in assay [3] is -5.89%. Further, the molecule was called inactive in [4].
In the case of `O=P(O)(O)C(O)(Cn1ccnc1)P(=O)(O)O`, the Potency entry with WaGa and with astro was “inactive” throughout. Moreover, the activity, negative = cell killing in assay [1] (setting [5]) is -3.43%; in [1] (setting [6]), -0.668%; in [1] (setting [7]), -16.2%; in assay [1] (setting [8]) it was -7.84%.
For the molecule `O=c1c(O)c(-c2ccc(O)cc2O)oc2cc(O)cc(O)c12`, in the assay with WaGa, the Potency entry was “inactive”. Also, in [3], the max response is -2.11%.
Take `CCCCc1ccc2nc(NC(=O)OC)[nH]c2c1`: the Potency with C33A was 794 nM (active); in the assay on Es-2, 562 nM (active); with HeLa, 398 nM (active); in the assay on OV90, 1580 nM (active); in the assay with PA-1, 282 nM (active); with Tov-21-G it was 631 nM (active). Further, in the assay with Tov112D, the Potency is 251 nM (active).
`NC(=NCc1ccccc1)NC(=O)c1nc(Cl)c(N)nc1N`: in the assay on WaGa, the Potency result is “inactive”. Further, the activity change, negative = inhibition in assay [2] (HiBiT) was -27.7%; in assay [2] (Viability) it was -20.2%.
For `CC(=O)O[C@H]1C(=O)[C@@]2(C)C([C@H](OC(=O)c3ccccc3)[C@]3(O)C[C@H](OC(=O)[C@H](O)[C@@H](NC(=O)c4ccccc4)c4ccccc4)C(C)=C1C3(C)C)[C@]1(OC(C)=O)CO[C@@H]1C[C@@H]2O` (some centres undefined), the Potency result in the assay with CAOV3, in the assay on Hek293T, in the assay with JEG-3 and in the assay on OV90 was “inactive” each time. Further, the Potency is 282 nM (active) in the assay on Es-2 and 79.4 nM (active) in the assay on HeLa.
As to `O=Nc1c(-c2c(O)[nH]c3cc(Br)ccc23)[nH]c2ccccc12`, the Potency in assay [2] (HiBiT) was 22200 nM (active).
Take `Nc1nc(Cl)nc2c1ncn2[C@H]1C[C@H](O)[C@@H](CO)O1`: the Potency in the assay on WaGa is 418 nM (active). The max response in assay [3] is -12.9%.
Regarding `CN(C)[C@@H](CCOc1cccc2ccccc12)c1ccccc1`, the Potency result in the assay on C33A, in the assay with CAOV3, with CASKI, in the assay with Es-2, with HeLa and in the assay with JEG-3 was “inactive” each time. For the same molecule, the Potency result in the assay on PA-1, with Tov-21-G and in the assay with Tov112D was “inactive” in each case.
